Screening data deposited in PubChem by Johns Hopkins Ion Channel Center.
TMEM16A inh = mouse TMEM16A channel inhibition, primary screen | HEK293 TMEM16A/YFP iodide influx fluorescence, ionomycin | normalized B-score (activity score, 25-100; higher = stronger inhibition) at 10 µM | 310,000 tested, 1.2% active | AID 588511;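 active means ratio plate-corrected score three or more library SD toward inhibition, starting fluorescence score within five deviations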;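 further: score derived from kinetic fluorescence span divided by baseline fluorescence per well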
TMEM16A act = activators or potentiators of mouse TMEM16A chloride channel; Q8BHY3; HEK293 TMEM16A/YFP-H148Q/I152L, iodide quench fluorescence; hits give low values; B-score at 10 µM; 340,000 tested, 0.3% active;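 active means fluorescence-ratio B-score plate-corrected deviation score at least 3 library SD below zero, with starting fluorescence score within 5 deviations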;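 further: channel opened by trigger with iodide after compound preincubation; score built on the fluorescence ratio of max minus min over baseline; more negative score means more quench and so TMEM16A activation or potentiation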
CHT PAM = allosterically activates the human high affinity choline transporter; 310,000 tested, 0.49% active; CHT-expressing cells, membrane potential dye, choline EC20; hits give high values; LV-AA mutant CHT in HEK293 cells; Q9GZV3; B-score at 10 µM;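 active means initial fluorescence not abnormally high and integrated response B-score, plate-corrected, over 3 SD above library mean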
CHT inh = inhibits the human high affinity choline transporter; Q9GZV3; CHT-expressing cells, membrane potential dye, choline response; hits give low values; B-score at 10 µM; 310,000 tested, 0.86% active; AID 488975;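 active means B-score over 3 SD under the library average, and starting fluorescence ratio not unusually high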;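 further: choline stimulus applied at its EC90 after an EC20 pre-addition; B-score computed on integrated fluorescence ratio after choline addition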
TMEM16A reconf = re-confirmation of mouse TMEM16A chloride channel inhibitors. shares compounds with TMEM16A inh. HEK293 TMEM16A/YFP-H148Q, iodide quench fluorescence; ionomycin added to raise cell calcium. inhibition, % at 10 µM. 2,300 tested, 39% active. AID 652189;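 active means mean duplicate percent inhibition, scaled so buffer wells are 0 and the reference blocker 100, over three buffer SD above buffer mean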
HEK293 Ca mobil = calcium mobilization counter-screen hit for TMEM16A inhibitor series; shares compounds with TMEM16A inh; TMEM16A/YFP HEK293, Fluo4 calcium mobilization; calcium response (% of ionomycin), % at 10 µM; 2,300 tested, 2% active;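 active means duplicate-averaged calcium signal over 20% of the ionomycin maximum, relative to buffer baseline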;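 further: each well's signal is peak minus trough fluorescence divided by its pre-addition baseline; 0% = buffer wells and 100% = ionomycin wells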
YFP-HEK293 quench = acts in parental YFP-HEK293 cells lacking TMEM16A, counter-screen; AID 652233; 2,300 tested, under 10 active; shares compounds with TMEM16A inh; YFP ratio F(max-min)/F0 at 10 µM; iodide YFP quench, ionomycin;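 active means yellow fluorescent protein signal ratio exceeding the buffer control mean by over 5 SD of those controls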;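 further: ratio is mean of duplicate wells from kinetic YFP trace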
ClC-1 rat inh = blocks the rat ClC-1 voltage-dependent chloride channel. shares compounds with TMEM16A inh. CHO ClC-1-YFP, iodide influx fluorescence quench; iodide control reads 0, buffer control 100. ratio percent, % at 10 µM. 2,300 tested, under 10 active;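 active means duplicate-mean ratio percent above the mean of iodide-only control wells, which defines zero, plus 5 of their SD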;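 further: higher percent means stronger block of ClC-1 iodide influx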
Target sequence (P35524 whole entry, looked up): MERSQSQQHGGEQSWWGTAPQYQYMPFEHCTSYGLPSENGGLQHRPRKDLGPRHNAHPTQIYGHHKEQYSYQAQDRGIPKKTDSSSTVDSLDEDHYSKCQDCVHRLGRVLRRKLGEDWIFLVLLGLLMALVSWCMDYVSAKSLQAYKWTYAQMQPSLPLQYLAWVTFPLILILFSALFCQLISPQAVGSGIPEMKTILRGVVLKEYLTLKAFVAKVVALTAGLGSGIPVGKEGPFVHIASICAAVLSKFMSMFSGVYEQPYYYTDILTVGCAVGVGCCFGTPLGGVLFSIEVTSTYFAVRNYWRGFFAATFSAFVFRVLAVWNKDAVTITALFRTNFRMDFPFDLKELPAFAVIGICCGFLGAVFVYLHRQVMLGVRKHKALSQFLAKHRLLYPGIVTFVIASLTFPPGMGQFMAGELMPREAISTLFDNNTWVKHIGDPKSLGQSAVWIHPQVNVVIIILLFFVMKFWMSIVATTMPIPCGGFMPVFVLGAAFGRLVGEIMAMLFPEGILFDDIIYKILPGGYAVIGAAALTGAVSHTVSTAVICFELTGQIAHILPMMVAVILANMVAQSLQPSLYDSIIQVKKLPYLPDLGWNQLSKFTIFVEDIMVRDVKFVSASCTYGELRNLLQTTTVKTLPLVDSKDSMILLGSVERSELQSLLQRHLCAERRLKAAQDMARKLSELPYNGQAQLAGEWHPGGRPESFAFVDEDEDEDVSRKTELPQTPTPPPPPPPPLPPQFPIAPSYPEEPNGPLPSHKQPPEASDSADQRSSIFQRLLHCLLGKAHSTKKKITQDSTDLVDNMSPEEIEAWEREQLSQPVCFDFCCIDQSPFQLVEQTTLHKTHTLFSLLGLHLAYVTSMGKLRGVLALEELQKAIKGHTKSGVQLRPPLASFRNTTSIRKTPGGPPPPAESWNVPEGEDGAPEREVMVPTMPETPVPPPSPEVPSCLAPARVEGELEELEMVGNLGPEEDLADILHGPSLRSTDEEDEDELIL
Starred values were filed as active, the others as inactive; i = inactive; nt = no result given. Hits are enriched below; roughly 2.4% of the tested compounds scored in any of these assays.

SMILES	TMEM16A inh	TMEM16A act	CHT PAM	CHT inh	TMEM16A reconf	HEK293 Ca mobil	YFP-HEK293 quench	ClC-1 rat inh
Cc1nc(-c2ccccc2)cc(N2CCCC2)n1	i	i	i	i	nt	nt	nt	nt
Cc1ccc(N2CCN(CC(O)COC3CCCCC3)CC2)cc1 (stereo unspecified)	25*	i	i	i	i	i	-1.36	-5.0
Cc1cc(Nc2ccccc2)nc(NCc2ccccc2)n1	100*	i	i	i	i	i	-1.12	-24.5
CCOC(=O)N1CCN(c2cc(N3CCOCC3)c(F)cc2[N+](=O)[O-])CC1	i	i	i	i	nt	nt	nt	nt
Cc1cc(Cl)c(S(=O)(=O)N2CCSCC2)cc1OCC(=O)NC1CCCCC1	100*	i	i	i	27.5%*	i	-0.9	-11.5
COc1ccc(N2C(=O)C3CCCN3C2c2cccc(OC)c2OC)cc1 (stereo unspecified)	25*	i	i	i	i	i	-0.899	-6.5
COc1ccccc1NS(=O)(=O)c1cc(C(=O)NCc2cccnc2)ccc1C	i	i	i	i	nt	nt	nt	nt
COc1cccc(CC(=O)OCC(=O)NC2(C#N)CCCCC2)c1	i	i	i	i	nt	nt	nt	nt
Cc1ccc(NC(=O)c2ccc3c(c2)OCCO3)cc1S(=O)(=O)Nc1cccc(Cl)c1	100*	i	i	i	i	i	-1.26	-3.0
Cc1ccc(-c2nc3ccc(C(=O)O)cc3nc2-c2ccc(C)cc2)cc1	25*	i	i	i	i	i	-1.12	-17.5
O=C(NC1CCCCCC1)C1c2ccccc2C(=O)N1Cc1cccs1 (stereo unspecified)	i	i	i	i	nt	nt	nt	nt
CCOC(=O)c1c(C)n(CC(COC(C)=O)OC(C)=O)c2ccc(OC(C)=O)cc12 (stereo unspecified)	25*	i	i	i	i	i	-1.18	-15.5
COc1cccc(NC(=S)NC2CC3CCCC(C2)N3CC(C)C)c1 (stereo unspecified)	i	i	i	i	nt	nt	nt	nt
CCN(CC)CCN1CCn2c3c(c4cc(C)ccc42)CCCC31 (stereo unspecified)	i	i	i	i	nt	nt	nt	nt
N#Cc1cnc(Sc2ccccc2)nc1	i	i	i	i	nt	nt	nt	nt
CCOC(=O)c1ccccc1NC(=O)CSc1nnc(COc2ccccc2C)n1C	25*	i	i	i	i	i	-1.17	-8.5
CCOC(=O)c1csc(Nc2nc3ccc(F)cc3s2)n1	100*	i	i	i	i	i	-1.04	-15.0
O=C(Nc1cccnc1)c1ccc(Cl)c(S(=O)(=O)N2CCCCCC2)c1	25*	i	i	i	29.5%*	i	-1.07	-13.5
NS(=O)(=O)c1ccc(NCc2ccccc2OCc2ccc(F)cc2)cc1	100*	i	i	i	i	i	-0.928	-2.5
CCOC(CCn1c(SCC(=O)Nc2cc(C)on2)nc2ccccc2c1=O)OCC	i	i	i	i	nt	nt	nt	nt
COc1ccccc1C(c1nnnn1CCc1ccccc1)N1CCCCCC1 (stereo unspecified)	25*	i	i	i	18.5%*	i	-1.12	-3.0
COc1ccc(C(=O)c2cc3ccc(O)cc3oc2=O)cc1	i	i	i	i	nt	nt	nt	nt
O=C(CCCc1nc(-c2ccccc2)no1)N1CCOCC1	i	i	i	i	nt	nt	nt	nt
CC12CCC(=O)N1C(C(=O)Nc1ccc(F)cc1)CS2 (stereo unspecified)	i	i	i	i	nt	nt	nt	nt
COc1ccccc1C1=NOC(Cn2c(NCCCO)nc3c2c(=O)n(C)c(=O)n3C)C1 (stereo unspecified)	i	i	i	i	nt	nt	nt	nt
SMILES	TMEM16A inh	TMEM16A act	CHT PAM	CHT inh	TMEM16A reconf	HEK293 Ca mobil	YFP-HEK293 quench	ClC-1 rat inh
COCC(=O)Nc1ncc(S(=O)(=O)c2ccc([N+](=O)[O-])cc2)s1	i	i	i	i	nt	nt	nt	nt
Cc1n(CC(=O)c2ccc(F)cc2)c2ccccc2[n+]1C	i	i	i	i	nt	nt	nt	nt
COCCNC(=O)CN1C(=O)c2cccc3cccc1c23	i	i	i	i	nt	nt	nt	nt
CCN1C=C(Cc2ccc(F)cc2)C2=C(C1)C(c1ccc(F)cc1)C(C#N)=C(N)O2 (stereo unspecified)	25*	i	i	i	i	i	-1.11	-5.5
COc1ccccc1OCc1ccc(C(=O)Nc2ccncc2)o1	100*	i	i	i	34.5%*	i	-0.838	-7.0
COc1ccc2c(c1)cc(C(=O)N/N=C/c1c(O)c(C(=O)O)cc3ccccc13)n2C	i	i	i	i	i	i	-1.41	-20.5
CCc1ccc(NC(=S)N(Cc2ccccc2)Cc2ccccn2)cc1	25*	i	i	i	i	i	-1.22	-8.0
Cc1ccc(S(=O)(=O)Nc2ccnc(-c3cccnc3)n2)cc1	i	i	i	i	nt	nt	nt	nt
Cc1cc(Cl)ccc1OCC(=O)Nc1cccnc1	i	i	i	i	nt	nt	nt	nt
Cc1ccc(S(=O)(=O)Nc2ccc(C(=O)N3CCCC3)cc2)cc1	i	i	i	i	nt	nt	nt	nt
CCCSc1oc(-c2ccco2)nc1S(=O)(=O)c1ccc(C)cc1	25*	i	i	i	i	i	-1.03	-10.0
O=C(OCc1csc(-c2ccccc2)n1)c1ccc(O)cc1	100*	i	i	i	i	i	-1.12	-5.5
COc1ccccc1NS(=O)(=O)c1cccc(C(=O)NC2CCN(Cc3ccccc3)CC2)c1	100*	i	i	i	56.5%*	i	-1.05	-27.0
Cc1ccc(N(C)S(=O)(=O)c2cc(-c3cnc(C4CC4)o3)ccc2C)cc1	100*	i	i	i	20.5%*	i	-1.4	-9.0
CCOC(=O)/C=C/c1ccc2c(c1)S(=O)(=O)N(c1cccc(OC)c1)[C@H]2CC(=O)OCC	i	i	i	i	nt	nt	nt	nt
Cc1nn2c(COc3ccc(NC(=O)c4ccccc4Cl)cc3)nnc2c2ccccc12	i	i	i	i	nt	nt	nt	nt
CC(=O)NCCC(=O)Nc1cc(S(=O)(=O)N2CCOCC2)ccc1Oc1ccc(F)cc1	i	i	i	i	nt	nt	nt	nt
